A selection: hits, their analogues and other compounds. The true share with any hit is near 3.3%.
PERK inh: inhibitors of human PERK kinase | Q9NZJ5 | CHO PERK-DD fusion, SEAP luminescence translation reporter | inhibition, % at 5.6 µM | actives 0.17% (n = 220,000);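 active = inhibition above the mean inhibition of all tested compounds plus 3 SD, set separately per screening campaign, cut at about 2.9% in these data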;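 note: PERK kinase domain activated by AP20187 dimerizer at 100 nM; 0% = DMSO with dimerizer and 100% = rapamycin at 8.4 µM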
WT yeast gro inh: growth inhibition of WT yeast, mitochondrial fusion screen. mitochondrial fusion phenotypic screen, WT strain. inhibition, % at 10 µM. actives 2.1% (n = 190,000). AID 1362; in the data active = inhibition above about 58%; tested in S. cerevisiae
ROMK primary: human ROMK K+ channel modulation, primary screen; actives 2% (n = 130,000); Tet-inducible ROMK, thallium flux fluorescence; actives lie on both sides; B-score at 10 µM; P48048;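 active = signal ratio slope over the read window, or its plate-corrected B-score, at least 3 SD from the plate mean, either direction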;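 note: B-score of the F/F0 ratio slope over 7 to 12 s after thallium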
Target sequence (P48048 whole entry, looked up): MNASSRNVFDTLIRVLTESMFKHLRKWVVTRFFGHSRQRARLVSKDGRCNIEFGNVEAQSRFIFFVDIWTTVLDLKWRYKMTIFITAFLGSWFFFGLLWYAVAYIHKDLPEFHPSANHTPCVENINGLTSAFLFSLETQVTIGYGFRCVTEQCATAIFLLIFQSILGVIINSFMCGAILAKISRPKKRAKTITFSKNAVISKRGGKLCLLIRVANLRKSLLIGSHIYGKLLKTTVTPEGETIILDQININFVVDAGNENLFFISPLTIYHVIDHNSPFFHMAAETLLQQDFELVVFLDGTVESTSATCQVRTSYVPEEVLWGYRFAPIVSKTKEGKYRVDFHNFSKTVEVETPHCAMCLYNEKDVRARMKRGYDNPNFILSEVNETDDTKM
Arbovirus anti: blocks arbovirus infection; arbovirus infection cell-based antiviral screen; inhibition, % at 10 µM; actives 0.37% (n = 200,000); AID 1251; in the data active = inhibition above about 30%
Numbers without * were called inactive; nt = no result shown.

SMILES | PERK inh | WT yeast gro inh | ROMK primary | Arbovirus anti
O=C(/C=C/C=C/c1ccccc1)CC1(O)C(=O)N(CCc2ccccc2)c2ccccc21 (centres undefined) | 0.5 | 60.2* | 1.1 | -46.0
O=S(=O)(Nc1ncccn1)c1ccc(-n2cnnn2)cc1 | 0.6 | -5.0 | -0.698 | -7.6
O=C(NCc1ccc(F)cc1)C1CCN(S(=O)(=O)N2CCOCC2)CC1 | 1.3 | -13.5 | -0.405 | 4.6
CCOC(=O)N=Nc1c2ccccc2c2nc3no[nH]c3nc12 | 1.2 | 95.8* | 1.62 | -30.1
Cc1ccc(Nc2nc(N)c([N+](=O)[O-])c(NCc3ccco3)n2)cc1C | -0.5 | 71.5* | 0.274 | -3.0
CCO[C@@H]1OC(C(=O)N2CCCCCCC2)=C[C@H](c2cn(C(C)=O)c3ccccc23)[C@H]1CCCO | 0.1 | 11.4 | nt | -0.5
Cc1nc(-c2cccc(NS(=O)(=O)c3ccc4ccccc4c3)c2)cs1 | 0.8 | 60.1* | nt | -14.5
CCNc1nc(NCC)nc(SCCOC(=O)Nc2ccc(Cl)cc2Cl)n1 | 0.5 | 42.9 | -0.288 | 10.5
CCc1cc(-c2n[nH]c(C)c2Oc2ccc(C(C)C)cc2)c(O)cc1O | 1.4 | 86.0* | 0.836 | -43.1
CCCCOP(=O)(OCCCC)C(Nc1ccccc1)c1ccc2c(c1)OCO2 (centres undefined) | -0.5 | 65.0* | 0.318 | -24.9
CCc1cc(-c2n[nH]c(=S)n2-c2cccc(C)c2)cs1 | -0.2 | 61.3* | 0.0799 | -5.0
Cc1nc2cc(NS(=O)(=O)c3ccc(Br)cc3)ccc2n1C | 0.4 | -3.9 | -1.27 | 3.2
O=C(COc1ccc([N+](=O)[O-])cc1)Nc1ccc(C(=O)Nc2ccccc2C(=O)O)cc1 | 1.2 | 10.0 | 0.718 | 27.6
COc1ccccc1-c1nnc(Nc2nc3c(OC)cccc3s2)o1 | -1.2 | 8.1 | 2.38* | -19.7
O=[N+]([O-])c1ccc(-c2nc(-c3cccs3)c(-c3cccs3)[nH]2)cc1 | -1.4 | 81.5* | nt | -32.9
CC(C)NC(=S)NC(=O)c1ccc(-c2ccccc2)cc1 | 0.4 | 66.9* | nt | 21.4
Cc1ccc(CNC(=O)CCNC(=O)Cn2ccc3ccccc3c2=O)o1 | 1.4 | 2.1 | nt | -2.7
COc1ccc(NC(=O)c2csc(Cc3ccc(Cl)cc3)n2)cc1 | -0.4 | 59.0* | -0.703 | -19.0
O=S(=O)(c1cnccc1N1CCN(/N=C/c2ccccc2)CC1)N1CCCCC1 | 0.1 | -5.9 | nt | -4.9
O=C1CC(NC(=O)C(F)(F)F)c2cc3c(cc21)OCO3 (centres undefined) | 0.0 | -2.9 | 0.879 | -0.1
O=C(O)C1CCC(NSc2ccccc2[N+](=O)[O-])CC1 (centres undefined) | 0.2 | nt | nt | nt
CCC(Sc1nc(-c2ccccc2)cc(=O)[nH]1)C(=O)O (centres undefined) | 3.0* | 4.7 | 1.06 | 3.1
CC(C)(C)c1ccc(NC(=O)CNC2CCCc3ccccc32)cc1 (centres undefined) | 0.7 | 81.1* | 0.298 | 24.2
CCCCOC(=O)C1C2C=C[C@]3(CN(CCCOC)C(=O)[C@H]13)O2 (some centres undefined) | 3.4* | -4.8 | 0.226 | -3.9
Cc1[nH]n(-c2ccc([N+](=O)[O-])cc2)c(=O)c1C=NCCN1CCN(C(=O)c2cccc(F)c2)CC1 | 0.0 | 47.7 | 0.475 | 1.1
SMILES | PERK inh | WT yeast gro inh | ROMK primary | Arbovirus anti
NC(=O)c1ccsc1NC(=O)c1ccc2c(c1)CCCC2 | -0.4 | 69.7* | 0.0113 | -11.1
Cc1ccc(C2CCN(C(=S)NC(C)C)C2)cc1 (centres undefined) | 1.2 | 11.8 | 0.367 | 2.4
Cc1onc(-c2ccccc2)c1C(=O)Nc1ccc(S(=O)(=O)NC(C)(C)C)cc1 | -0.1 | -22.8 | 0.0697 | 3.2
c1ccc(CN2C3=NCCN3c3ccccc32)cc1 | 0.2 | -10.7 | -0.209 | 5.5
COc1ccc(NC(=O)CN2CCN(c3ccc(F)cc3)CC2)cc1Cl | 0.2 | 7.9 | nt | 3.1
S=C(NCCc1ccccc1)N1CCc2ccccc2C1 | 0.7 | 71.3* | -1.29 | 3.2
CC(=O)Nc1ccc(/C=C2\Sc3ccccc3C2=O)cc1 | 0.3 | nt | 1.35 | nt
C=CCN(C)CC/C=C1\c2ccccc2CSc2ccccc21 | -0.4 | 10.8 | -0.685 | -6.6
CCOC(=O)c1ccccc1OCc1cc(/C=N/n2cncn2)ccc1OC | 0.4 | -1.6 | -0.0492 | -10.8
O=C(NNC(=S)NC1CCCCC1)c1ccc(Cl)s1 | 0.0 | -9.9 | -0.396 | 38.3*
O=C(CCn1c(=O)sc2ccccc21)NCCCn1ccnc1 | 2.5 | 0.6 | nt | 30.3*
COc1ccccc1-c1nnc(NC(=O)c2ccc(S(=O)(=O)N(C)Cc3ccccc3)cc2)o1 | -0.1 | -17.7 | -3.35* | -4.8
CC(C)(C)c1[nH]nc2c1C(c1ccsc1)C(C#N)=C(N)O2 (centres undefined) | 0.9 | -5.3 | 0.35 | -4.6
Cc1cc(N=Cc2cc(Cl)ccc2O)no1 | -0.1 | 58.3* | nt | 5.6
CSc1ccc(CN(C)CC(=O)Nc2ccc(C)cc2Br)cc1 | 0.3 | 62.0* | 0.106 | 0.1
O=C(C1CC1c1ccccc1)N1CCN(c2cccc(Cl)c2)CC1 (centres undefined) | -0.7 | 76.7* | -1.39 | -23.6
Cn1c(=S)[nH]c2scc(-c3cccs3)c2c1=O | -0.6 | 14.0 | 4.01* | 6.0
O=C(CNC(=S)NC(=O)c1cccs1)c1ccccc1 | 0.2 | 10.6 | -0.0127 | -12.6
O=C(CN1C(=O)CCSc2ccccc21)Nc1ccc2c(c1)OCO2 | -0.1 | 5.8 | nt | 1.7
COc1ccc(/C=N/NC(=O)c2cc(C34CC5CC(CC(C5)C3)C4)[nH]n2)cc1OC | 0.1 | 52.2 | nt | 7.5
O=c1c2ccccc2nc2n1-c1ccccc1CCC2 | 0.1 | 18.1 | nt | 0.8
Clc1cncc(Cl)c1NNc1c2ccccc2nc2ccccc12 | 0.6 | 82.6* | nt | -13.8
CCN(CC)C(=O)C1CC(=O)N(c2ccc(F)c(Cl)c2)C1 (centres undefined) | -0.1 | 59.1* | nt | 7.5
CCOc1ccccc1CN1CCN(S(C)(=O)=O)CC1 | -0.4 | 13.2 | nt | -1.6
COc1ccc(Br)cc1/C=C/C(=O)c1ccc(NC(C)=O)cc1 | -0.8 | 83.9* | nt | -23.4
SMILES | PERK inh | WT yeast gro inh | ROMK primary | Arbovirus anti
CCOC(=O)c1ccccc1NC(=O)N[C@@H](C)C(=O)OC | 0.5 | -27.2 | 2.32* | 8.4
COc1ccc(/C=C/C(=O)N[C@@H](C)C(=O)O)cc1 | 3.4* | -7.7 | 0.634 | 6.8
O=C(NCc1ccccc1)c1ccc(-c2ccc(F)cc2)o1 | 0.3 | 21.7 | -1.19 | -9.8
COc1ccc(NC(=O)c2c[nH]n3c(=O)cc(C4CCN(C(=O)OC(C)(C)C)CC4)nc23)cc1Cl | 1.3 | -8.5 | 0.307 | 48.6*
CCOC(=O)Cn1c(=N)n(Cc2ccccc2)c2ccccc21 | 0.5 | -24.8 | nt | 4.3
CCCC1(c2ccccc2)NC(=O)N(CCN2C(=O)c3ccccc3C2=O)C1=O (centres undefined) | 0.7 | 20.8 | nt | 8.6
CCc1nnc(NC(=O)c2ccc(Cl)c(S(=O)(=O)N3CCc4ccccc4C3)c2)s1 | 0.2 | -2.2 | 0.86 | 2.0
CCCC1(CCC)NC(=O)N(CC(=O)Nc2cccc(OC)c2)C1=O | 0.7 | 63.8* | nt | 9.3
CC[N+](C)(C)CC/C=C1/c2ccccc2Sc2ccc(Cl)cc21 | 1.0 | nt | nt | nt
